Inconclusive results are not listed. Calls of active or inactive are those of the source.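 How the source made its calls, unless noted: active means percent response above 42, roughly 3 SD of non-fluorescent test compounds; inactive means the rest.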

Assay [1] can be described thus: yeast TOR pathway RPL19A-GFP modulators, primary screen, cell-based, S. cerevisiae, multiplex flow cytometry (AID 1862; in the data active means percent of DMSO control GFP below about 86%;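 further: lower values mimic rapamycin by blocking the RPL19A rise seen in DMSO cells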). The following applies: S. cerevisiae RPL19A-GFP strain, flow cytometry fluorescence, 3 h; at 10 µM; stronger effect = lower value. On the technique in general: In flow cytometry, cells or beads pass a laser one at a time.
Assay [2] in a line: modulators of MEP2-GFP levels in yeast, primary screen, S. cerevisiae, multiplex flow cytometry (AID 1867;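 active means GFP response, as percent of the DMSO control, above the screen-wide mean plus 3 SD, about 139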;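 further: median GFP channel fluorescence of barcode-gated MEP2-GFP cells measured by flow cytometry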). The following applies: S. cerevisiae MEP2-GFP strain, 3 h, at 10 µM, stronger effect = higher value, 100% means same as DMSO wells.
Assay [3] can be described thus: modulators of CIT2-GFP expression in yeast, primary screen, S. cerevisiae, GFP fusion, multiplex flow cytometry (AID 1870;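 active means percent response above a set limit, the screen-wide mean plus 3 SD, cut at about 130% in these data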;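 further: barcoded CIT2-GFP strain pooled with four other GFP strains with rapamycin as positive control; median GFP fluorescence per well over plate mean of DMSO wells so 100% = DMSO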). As to conditions: 3 h, at 10 µM, stronger effect = higher value.
Assay [4] is described as follows: modulators of LAP4-GFP expression in yeast, primary screen, S. cerevisiae, multiplex flow cytometry (AID 1873;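 active means GFP signal, as percent of the solvent control, above the screen mean plus 3 SD, about 149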). As to conditions: 3 h, at 10 µM, stronger effect = higher value.
Assay [5] in a line: modulators of AGP1-GFP expression in yeast TOR pathway, primary screen, cell-based, multiplex flow cytometry, S. cerevisiae (AID 1887;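 active means GFP signal above the screen-wide mean plus 3 SD, that is over about 124.5% of the solvent control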;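 further: AGP1-GFP fusion strain of S. cerevisiae within a five-strain barcoded multiplex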). As to conditions: 3 h, at 10 µM, stronger effect = higher value.
Assay [6] is described as follows: inhibitors of CD8+ T cell-vesicle binding, pilot screen, LFA-1/ICAM-1 modulator project, MLPCN validation set, flow cytometry (AID 2523;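 active means response below a set limit, under 55% cells CD8-positive and vesicle-bound, and CD8 cells' 90th-percentile brightness under 279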;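 on vesicle binding response: mean PE anti-B7-1 fluorescence of CD8+ cells relative to row control; 100% = QL9-loaded vesicles with DMSO vehicle in the same plate row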). As to conditions: 2C mouse CD8+ T cells, at 7 µM, stronger effect = lower value; double positive events: measured here: CD8+/vesicle+ event percentage.
In assay [7] the target is Integrin beta-1 (Homo sapiens) + Integrin alpha-4 (Homo sapiens) (UniProt P13612+P05556). Put plainly: inhibition of HUTS-21 binding to VLA-4, pilot screen, VLA-4 allosteric modulator project, U937 cells, HUTS-21 mAb, flow cytometry, validation set (AID 2674;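 active means inhibition above 50%, about 3 SD of the validation set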;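 further: antibody binding induced by the VLA-4 ligand LDV present at three times its Kd; 0% = LDV ligand with antibody and no compound and 100% = antibody without LDV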). The following applies: HUTS-21 LIBS mAb binding, at 6.7 µM, stronger effect = higher value, binding induced by LDV ligand.
Chain of Integrin beta-1 (Homo sapiens) + Integrin alpha-4 (Homo sapiens) (P05556 whole entry, looked up): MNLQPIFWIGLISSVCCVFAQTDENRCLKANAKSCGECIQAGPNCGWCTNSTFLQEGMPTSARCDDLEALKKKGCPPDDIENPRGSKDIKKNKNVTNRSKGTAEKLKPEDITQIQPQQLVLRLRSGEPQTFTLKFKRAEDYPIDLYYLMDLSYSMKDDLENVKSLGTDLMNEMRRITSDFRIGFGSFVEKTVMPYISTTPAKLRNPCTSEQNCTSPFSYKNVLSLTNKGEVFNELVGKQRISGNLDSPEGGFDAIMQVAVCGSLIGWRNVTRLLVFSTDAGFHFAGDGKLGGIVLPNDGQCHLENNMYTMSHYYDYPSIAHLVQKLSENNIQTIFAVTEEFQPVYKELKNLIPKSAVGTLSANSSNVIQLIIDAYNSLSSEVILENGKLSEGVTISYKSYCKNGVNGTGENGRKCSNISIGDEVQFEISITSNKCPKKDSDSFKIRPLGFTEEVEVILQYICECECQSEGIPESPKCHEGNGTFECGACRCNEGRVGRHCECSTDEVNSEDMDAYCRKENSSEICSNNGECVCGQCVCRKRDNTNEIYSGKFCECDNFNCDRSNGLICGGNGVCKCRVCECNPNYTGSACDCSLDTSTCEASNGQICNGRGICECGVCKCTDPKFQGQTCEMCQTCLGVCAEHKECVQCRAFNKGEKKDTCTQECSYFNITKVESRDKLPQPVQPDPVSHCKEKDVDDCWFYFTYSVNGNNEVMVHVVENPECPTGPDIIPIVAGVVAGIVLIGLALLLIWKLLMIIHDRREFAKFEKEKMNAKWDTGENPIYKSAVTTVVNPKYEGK
Chain of Integrin beta-1 (Homo sapiens) + Integrin alpha-4 (Homo sapiens) (P13612 whole entry, looked up): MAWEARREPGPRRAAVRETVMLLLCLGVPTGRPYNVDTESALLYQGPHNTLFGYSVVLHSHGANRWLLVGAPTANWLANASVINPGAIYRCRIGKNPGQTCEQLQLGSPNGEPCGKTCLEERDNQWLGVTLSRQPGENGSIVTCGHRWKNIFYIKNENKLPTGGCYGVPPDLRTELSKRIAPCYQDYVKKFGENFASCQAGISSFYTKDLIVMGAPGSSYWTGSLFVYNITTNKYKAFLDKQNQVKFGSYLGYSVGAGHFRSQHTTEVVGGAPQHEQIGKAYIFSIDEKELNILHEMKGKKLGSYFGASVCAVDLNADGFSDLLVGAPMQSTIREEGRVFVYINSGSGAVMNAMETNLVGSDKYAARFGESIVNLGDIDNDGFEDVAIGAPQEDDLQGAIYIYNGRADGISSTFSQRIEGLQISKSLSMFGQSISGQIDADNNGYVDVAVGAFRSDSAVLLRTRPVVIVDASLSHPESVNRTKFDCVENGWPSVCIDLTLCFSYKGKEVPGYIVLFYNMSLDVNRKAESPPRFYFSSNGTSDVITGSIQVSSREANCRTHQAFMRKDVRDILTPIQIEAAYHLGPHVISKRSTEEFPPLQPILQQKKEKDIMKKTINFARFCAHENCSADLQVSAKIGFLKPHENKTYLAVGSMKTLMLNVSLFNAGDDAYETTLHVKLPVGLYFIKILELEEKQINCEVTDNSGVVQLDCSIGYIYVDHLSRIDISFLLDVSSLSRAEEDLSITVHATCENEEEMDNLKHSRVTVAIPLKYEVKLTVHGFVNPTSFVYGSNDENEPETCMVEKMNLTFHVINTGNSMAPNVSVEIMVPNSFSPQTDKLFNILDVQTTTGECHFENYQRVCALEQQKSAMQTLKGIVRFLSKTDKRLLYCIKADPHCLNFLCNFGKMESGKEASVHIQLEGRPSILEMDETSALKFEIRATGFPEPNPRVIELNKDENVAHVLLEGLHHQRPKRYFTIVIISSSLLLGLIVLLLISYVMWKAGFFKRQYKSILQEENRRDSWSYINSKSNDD
Assay [8] in a line: superoxide lowering in aged yeast cells, pilot screen, validation compound set (AID 2706;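 active means superoxide response below 65% of plate, a cut near 3 SD across the whole screen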;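 further: yeast exposed to compound for one week at 30 degrees C before staining; 100% = mean of all compound wells on the same plate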). The following applies: S. cerevisiae aging, superoxide DHE fluorescence; at 10 µM; stronger effect = lower value.
In assay [9] the target is Beta-adrenergic receptor kinase 1 (Homo sapiens) (UniProt P25098). Put plainly: GRK2 binders displacing RNA aptamer, biochemical, validation, human GRK2, bead flow cytometry (AID 488806;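 active means aptamer binding inhibition above 30%, about 3 SD of noise from non-fluorescent compounds; inactive means inhibition at or below 30%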). As to conditions: bead-bound GRK2, FAM-aptamer displacement, at 10 µM, stronger effect = higher value.
Chain of Beta-adrenergic receptor kinase 1 (Homo sapiens) (P25098 whole entry, looked up): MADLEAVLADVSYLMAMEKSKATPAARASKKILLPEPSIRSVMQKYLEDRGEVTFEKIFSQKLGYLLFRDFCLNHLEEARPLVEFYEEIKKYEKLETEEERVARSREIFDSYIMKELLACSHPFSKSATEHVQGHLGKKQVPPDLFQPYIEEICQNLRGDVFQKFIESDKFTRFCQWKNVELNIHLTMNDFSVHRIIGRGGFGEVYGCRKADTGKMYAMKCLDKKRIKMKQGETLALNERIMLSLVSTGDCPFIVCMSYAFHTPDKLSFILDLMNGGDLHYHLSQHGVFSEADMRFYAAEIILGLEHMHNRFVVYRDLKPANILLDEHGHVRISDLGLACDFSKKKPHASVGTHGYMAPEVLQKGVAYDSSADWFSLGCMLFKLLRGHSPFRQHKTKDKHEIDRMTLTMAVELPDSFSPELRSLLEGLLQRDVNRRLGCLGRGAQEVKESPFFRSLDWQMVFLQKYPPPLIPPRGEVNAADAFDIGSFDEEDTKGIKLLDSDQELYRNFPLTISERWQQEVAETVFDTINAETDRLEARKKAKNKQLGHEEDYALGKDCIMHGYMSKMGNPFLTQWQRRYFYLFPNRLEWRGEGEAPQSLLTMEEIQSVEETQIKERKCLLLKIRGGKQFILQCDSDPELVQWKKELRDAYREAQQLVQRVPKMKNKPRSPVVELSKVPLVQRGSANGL
The target of assay [10] is Beta-2 adrenergic receptor (Homo sapiens) (UniProt P07550). Put plainly: beta2AR agonists driving receptor internalization, pilot screen, cell-based, FAP fluorogen, flow cytometry, validation set (AID 504459).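 Further: agonist-driven loss of surface beta2AR via internalization measured by FAP dye flow cytometry.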 The following applies: Am2.2-beta2AR cells, FAP surface receptor flow cytometry; at 10 µM; stronger effect = higher value.
Chain of Beta-2 adrenergic receptor (Homo sapiens) (P07550 whole entry, looked up): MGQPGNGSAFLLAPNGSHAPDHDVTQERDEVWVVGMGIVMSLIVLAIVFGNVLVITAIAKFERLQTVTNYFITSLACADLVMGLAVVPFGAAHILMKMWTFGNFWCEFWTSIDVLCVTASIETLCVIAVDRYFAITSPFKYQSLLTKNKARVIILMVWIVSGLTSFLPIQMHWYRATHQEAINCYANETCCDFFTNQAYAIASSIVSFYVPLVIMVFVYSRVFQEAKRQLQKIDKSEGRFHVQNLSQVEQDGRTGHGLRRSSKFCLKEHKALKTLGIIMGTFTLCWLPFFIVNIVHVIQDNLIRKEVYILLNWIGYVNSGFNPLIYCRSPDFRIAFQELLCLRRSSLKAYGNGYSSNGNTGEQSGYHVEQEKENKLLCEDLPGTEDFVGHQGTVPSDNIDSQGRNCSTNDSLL
In assay [11] the target is AP-2 complex subunit beta (Homo sapiens) (UniProt P63010). Put plainly: inhibitors of arrestin peptide binding to AP2, pilot screen, biochemical, validation set, GST-AP2 beads, flow cytometry (AID 504541;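 active means inhibition above 54%, about 3 SD of non-fluorescent compounds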;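 further: AP2 carries R879A mutation and is captured from E. coli lysate; bead-bound FITC arrestin peptide fluorescence measuring arrestin peptide binding to AP2; 0% = DMSO wells and 100% = excess unlabeled arrestin peptide control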). As to conditions: FITC arrestin peptide, at 10 µM, stronger effect = higher value, AP2 beta2 appendage fragment, R879A mutant.
Chain of AP-2 complex subunit beta (Homo sapiens) (P63010 whole entry, looked up, the tested form may be a part, one chain of several): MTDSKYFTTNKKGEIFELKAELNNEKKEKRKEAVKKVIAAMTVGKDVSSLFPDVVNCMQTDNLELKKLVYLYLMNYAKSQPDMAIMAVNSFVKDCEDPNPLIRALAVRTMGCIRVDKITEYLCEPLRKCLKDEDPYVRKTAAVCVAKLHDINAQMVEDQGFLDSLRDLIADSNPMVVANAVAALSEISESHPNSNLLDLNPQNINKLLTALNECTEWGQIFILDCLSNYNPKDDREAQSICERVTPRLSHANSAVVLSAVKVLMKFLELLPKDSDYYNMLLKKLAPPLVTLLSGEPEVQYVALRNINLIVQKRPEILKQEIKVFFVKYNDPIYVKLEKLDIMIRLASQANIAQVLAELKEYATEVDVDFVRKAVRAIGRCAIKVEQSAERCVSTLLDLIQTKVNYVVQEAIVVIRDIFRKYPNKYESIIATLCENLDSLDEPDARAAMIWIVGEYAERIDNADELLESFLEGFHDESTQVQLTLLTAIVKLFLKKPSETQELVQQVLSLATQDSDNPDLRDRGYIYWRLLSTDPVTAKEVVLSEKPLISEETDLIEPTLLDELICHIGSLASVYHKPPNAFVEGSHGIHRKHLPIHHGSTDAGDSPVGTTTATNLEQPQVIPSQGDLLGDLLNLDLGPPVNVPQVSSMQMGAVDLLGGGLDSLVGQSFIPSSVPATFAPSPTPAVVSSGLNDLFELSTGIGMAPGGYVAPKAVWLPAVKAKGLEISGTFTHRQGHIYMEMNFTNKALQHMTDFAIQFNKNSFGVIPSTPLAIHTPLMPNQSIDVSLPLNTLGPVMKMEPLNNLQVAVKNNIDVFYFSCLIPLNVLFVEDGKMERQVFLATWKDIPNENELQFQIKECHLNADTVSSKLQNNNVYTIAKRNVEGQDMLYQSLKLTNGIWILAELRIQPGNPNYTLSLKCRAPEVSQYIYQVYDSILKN
The nature of assay [12]: yeast V-ATPase proton transport modulators, S. cerevisiae, pHLuorin, HTS validation (AID 504600; in the data active means response above about 15%;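 further: plate controls were DMSO for no effect and reference compound for full effect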). The following applies: S. cerevisiae pHLuorin cytosolic pH, at 10 µM, stronger effect = higher value.
Assay [13] has as its system anti-desmoglein-3 scFv antibody binding to human DSG3. Put plainly: inhibitors of anti-DSG3 scFv binding to DSG3, pilot screen, biochemical, validation compound set, bead-based, flow cytometry (AID 588368;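 active means binding below the plate cutoff, the plate median minus 3 SD, with a reading above zero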;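 further: signal is the median channel fluorescence of bead-bound GFP antibody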). The following applies: Protein G beads, DSG3-Fc, scFv-GFP binding, at 10 µM, stronger effect = lower value.
A short description of assay [14]: inhibitors of fungal efflux pumps CDR1, CDR2, MDR1, pilot screen, validation compound set, multiplex, phenotypic (AID 588506;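 active means efflux inhibition above 0.42, the validation set average plus 4 SD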;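 further: Nile Red retained in cells so higher fluorescence means more efflux inhibition; 0 = negative control wells and 1 = enniatin B 25 µM full block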). The following applies: S. cerevisiae pump-expressing triplex, Nile Red efflux flow cytometry; at 10 µM; stronger effect = higher value; the pumps come from Candida albicans.
The target of assay [15] is ATP-binding cassette sub-family B member 6 (Homo sapiens) (UniProt Q9NP58). Put plainly: ABCB6 transporter inhibitors, pilot screen, K562-ABCB6 cells, flow cytometry, validation set (AID 588550;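 active means inhibition above the screen-wide mean plus 3 SD, about 51%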;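 further: 0% = DMSO wells and 100% = benzethonium chloride 70 µM positive control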). As to conditions: K562-ABCB6 porphyrin accumulation, 1 h, at 10 µM, stronger effect = higher value.
Chain of ATP-binding cassette sub-family B member 6 (Homo sapiens) (Q9NP58 whole entry, looked up): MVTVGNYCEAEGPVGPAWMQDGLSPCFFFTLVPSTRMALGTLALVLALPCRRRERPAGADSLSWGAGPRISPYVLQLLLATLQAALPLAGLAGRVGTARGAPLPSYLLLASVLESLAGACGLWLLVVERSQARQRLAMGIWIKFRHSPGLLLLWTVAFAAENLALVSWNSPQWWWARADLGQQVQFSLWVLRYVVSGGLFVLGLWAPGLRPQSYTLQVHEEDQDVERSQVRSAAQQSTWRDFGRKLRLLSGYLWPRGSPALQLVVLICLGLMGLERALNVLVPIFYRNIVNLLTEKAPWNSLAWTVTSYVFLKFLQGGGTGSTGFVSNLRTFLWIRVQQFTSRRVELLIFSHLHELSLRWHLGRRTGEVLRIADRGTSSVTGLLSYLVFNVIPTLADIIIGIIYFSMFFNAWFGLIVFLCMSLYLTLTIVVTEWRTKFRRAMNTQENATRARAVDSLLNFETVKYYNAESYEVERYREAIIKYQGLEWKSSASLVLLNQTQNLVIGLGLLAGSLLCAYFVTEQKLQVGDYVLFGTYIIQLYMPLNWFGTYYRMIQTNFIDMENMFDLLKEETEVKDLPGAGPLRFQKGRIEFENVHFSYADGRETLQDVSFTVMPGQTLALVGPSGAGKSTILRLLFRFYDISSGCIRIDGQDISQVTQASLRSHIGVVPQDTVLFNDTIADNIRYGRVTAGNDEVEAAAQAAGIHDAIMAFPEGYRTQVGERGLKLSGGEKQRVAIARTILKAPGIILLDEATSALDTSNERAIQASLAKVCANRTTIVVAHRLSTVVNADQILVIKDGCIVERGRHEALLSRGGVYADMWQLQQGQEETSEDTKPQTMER
A short description of assay [16]: promoters of myeloid differentiation in arrested cells, primary screen, cell-based, GFP/MAC1 double positive, flow cytometry, validation set (AID 588685;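 active means differentiation response of at least 50%, scaled between solvent and reference control, from cells with both markers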;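 further: compound exposure lasts four days before antibody staining and flow analysis; 0% = DMSO wells and 100% = 5 µM fulvestrant positive control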). As to conditions: ER-HoxA9 marrow cells, stronger effect = higher value, normalized: vehicle 0, fulvestrant 100.

A word on the inhibition: it is the relative decrease from the control value, in per cent. Regarding `CCc1cc(C(N)=S)ccn1`, in [1], the percent of DMSO control GFP is 99.5% (inactive). Besides, the GFP response vs DMSO is 104% (inactive) in [2] and 99.1% (inactive) in [4]. The percent response of DMSO control in [3] was 104% (inactive). Further, the GFP response, % of DMSO in [5] is 107% (inactive). The same compound had a double positive events in assay [6] of 63.7%. Besides, the vesicle binding response in [6] is 166% (inactive). Moreover, the inhibition in assay [7] is 9.63% (inactive); in assay [11], 4.47% (inactive); in [15], 1% (inactive). For the same compound, in assay [8], the superoxide response (% of plate) was 97.7% (inactive). Also, the aptamer binding inhibition in assay [9] is 4% (inactive). For the same compound, the response was -4.68% (inactive) in assay [10] and -4.94% (inactive) in [12]. Further, the binding (% of control) in [13] is 101% (inactive). Further, in [14], the efflux inhibition (fraction of control) was 0.12 (inactive). Further, in [16], the differentiation response is -8.96% (inactive).
Regarding `Cn1nnnc1SCC1=C(C(=O)O)N2C(=O)[C@@H](NC(=O)[C@H](O)c3ccccc3)[C@H]2SC1`, the percent of DMSO control GFP in assay [1] was 97.7% (inactive). Also, the GFP response vs DMSO in assay [2] is 115% (inactive); in [4] it was 90.2% (inactive). For the same compound, in [3], the percent response of DMSO control is 106% (inactive). The GFP response, % of DMSO in [5] was 103% (inactive). In addition, the double positive events in assay [6] stood at 67.4%. Further, the vesicle binding response in assay [6] is 318% (inactive). For the same compound, the inhibition in assay [7] is 0.64% (inactive); in assay [11], 3.95% (inactive); in [15] it was 16% (inactive). In [8], the superoxide response (% of plate) is 86.1% (inactive). In addition, the aptamer binding inhibition in assay [9] is 13% (inactive). Moreover, the figures for the response in assay [10] and in [12] were 3.85% (inactive) and 1.15% (inactive), respectively. The binding (% of control) in [13] is 107% (inactive). In assay [14], the efflux inhibition (fraction of control) was 0.3 (inactive). Moreover, the differentiation response in [16] is 15.6% (inactive).
Consider `CC(=O)OCC#CCSc1nc2ccccc2n1C`, for which, in assay [1], the percent of DMSO control GFP is 97.6% (inactive). Further, the GFP response vs DMSO was 89.7% (inactive) in [2] and 103% (inactive) in assay [4]. Further, the percent response of DMSO control in assay [3] is 96.7% (inactive). The GFP response, % of DMSO in assay [5] was 92.9% (inactive). In [6], the double positive events was 57.8%. Besides, in assay [6], the vesicle binding response was 163% (inactive). The inhibition was -8.62% (inactive) in assay [7], 14.1% (inactive) in assay [11] and 12% (inactive) in assay [15]. The superoxide response (% of plate) in assay [8] is 95% (inactive). Also, the aptamer binding inhibition in assay [9] is 2% (inactive). Also, the response is 7.19% (inactive) in assay [10] and 2.63% (inactive) in assay [12]. In addition, the binding (% of control) in assay [13] is 94.9% (inactive). In [14], the efflux inhibition (fraction of control) is -0.21 (inactive). The differentiation response in assay [16] is -7.2% (inactive).
In the case of `CCCC(=O)O[C@]1(C(=O)COC(C)=O)CC[C@H]2[C@@H]3C[C@H](F)C4=CC(=O)C=C[C@]4(C)[C@@]3(F)[C@@H](O)C[C@@]21C`, the percent of DMSO control GFP in assay [1] is 96.9% (inactive). For the same compound, the GFP response vs DMSO in assay [2] is 114% (inactive); in assay [4] it was 107% (inactive). In addition, the percent response of DMSO control in [3] was 109% (inactive). The GFP response, % of DMSO in assay [5] is 103% (inactive). The same compound came in with a double positive events in [6] of 60.2%. Moreover, in assay [6], the vesicle binding response was 1090% (inactive). The results for the inhibition in assay [7], in assay [11] and in assay [15] were -13.2% (inactive), 24.1% (inactive) and 2% (inactive), respectively. In addition, the superoxide response (% of plate) in [8] was 112% (inactive). Further, the aptamer binding inhibition in assay [9] was 3% (inactive). The values for the response in assay [10] and in [12] were 4.32% (inactive) and -0.33% (inactive), respectively. Besides, in [13], the binding (% of control) was 105% (inactive). Besides, in assay [14], the efflux inhibition (fraction of control) is -0.06 (inactive). Further, the differentiation response in assay [16] was 1.93% (inactive).
`CCOC(=O)C1=C2c3ccc4ccccc4c3CC(C)(C)N2C(=O)C1=O`: the percent of DMSO control GFP in [1] was 104% (inactive). For the same compound, the GFP response vs DMSO was 93% (inactive) in [2] and 78.6% (inactive) in [4]. Moreover, the percent response of DMSO control in [3] was 99.6% (inactive). Moreover, the GFP response, % of DMSO in assay [5] was 85.1% (inactive). The same compound came in with a double positive events in assay [6] of 62%. Moreover, the vesicle binding response in [6] was 205% (inactive). In addition, the inhibition is -4.52% (inactive) in assay [7], 1.16% (inactive) in [11] and -3% (inactive) in [15]. Besides, the superoxide response (% of plate) in [8] was 114% (inactive). Besides, in assay [9], the aptamer binding inhibition was 3% (inactive). Besides, the response in [10] was 7.03% (inactive); in [12] it was -4.69% (inactive). In assay [13], the binding (% of control) is 96.8% (inactive). In addition, the efflux inhibition (fraction of control) in assay [14] was -0.17 (inactive). Moreover, the differentiation response in [16] was -8.8% (inactive).
